Values without a mark were called inactive. Inconclusive results are not listed. The source made the active and inactive calls. Unless noted, calls follow the shape of the dose curve; as a rule, active = well fitted curve in the direction sought with a large enough effect in the repeat runs; inconclusive = weak or mixed curves; inactive = no such curve, though single readings can be large; an effect the other way counts as inactive or inconclusive.

From PubChem BioAssay (Tox21) come the findings set out here.

Assay [1] in a line: qHTS assay to identify small molecule antagonists of the androgen receptor (AR) signaling pathway using the MDA cell line in the presence of 0.5 nM R1881 - cell viability counter screen (AID 1259242). Also: nearly all actives have a fitted effect of over 45% in size. The method, boiled down:
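Concentration-response screen of compounds for toxicity in MDA-kb2 reporter cells: 16 hr at 37C with 0.5 nM R1881, endpoint live-cell protease fluorescence measured in the reporter wells.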
Background: In qHTS, concentration-response curves come from the screen itself.

Assay [2] addresses Estrogen receptor (Homo sapiens) (UniProt P03372). The assay is described as follows: qHTS assay to identify small molecule antagonists of the estrogen receptor alpha (ER-alpha) signaling pathway using the BG1 cell line in the presence of 0.1 nM 17-beta-estradiol (AID 1259244). Also: nearly all actives have a fitted effect of over 50% in size. The method, boiled down: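 Compounds were tested against 0.1 nM (final) 17beta-estradiol in VM7Luc4E2 cells, which express full-length ER-alpha and an ERE-luciferase reporter; luminescence was recorded following 22 h exposure.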

Assay [3] in a line: qHTS assay to identify small molecule phospholipidosis (PLD) inducers (AID 1259344; active = well fitted curve in the direction sought with a large enough effect; an effect the other way counts as inactive or inconclusive). The method, boiled down:
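Image-based: LipidTOX Red pit count/intensity per well and per cell; HepG2, 24 h compound at 37 C, PFA fixation, Hoechst counterstain.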

The nature of assay [4]: qHTS assay to identify small molecule HDAC inhibitors (AID 1259364).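 Also: wild-type HCT-116 cells with endogenous class I/II HDAC activity; top concentration of the series differs between compounds; nearly all actives have a fitted effect of over 45% in size.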 The method, boiled down:
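Screening used wild-type human colon HCT-116 cells incubated overnight, dosed with compounds for 2 hours, and assayed with a homogeneous luminogenic HDAC I/II reagent for 30 minutes at room temperature.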

Assay [5] can be described thus: qHTS assay to identify small molecule HDAC inhibitors - cell viability counter screen (AID 1259365). Also: series mostly up to about 92 µM; nearly all actives have a fitted effect of over 50% in size. The method, boiled down:
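Measured quantity is CellTiter-Glo luminescence from wild-type HCT-116 cells after compound incubation of 2hr at 37C, 5% CO2; reagent developed 30min at room temperature.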

Assay [6] can be described thus: qHTS assay to identify small molecule antagonists of the sonic hedgehog signaling (Shh) pathway - cell viability counter screen (AID 1259367). Also: nearly all actives have a fitted effect of over 55% in size. In a few lines: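 Tox21 library chemicals were tested on a Gli1-Luc NIH/3T3 clone (2,000 cells/well) stimulated by conditioned medium; viability was quantified as fluorescence from CellTiter-Fluor reagent added at 23 hr.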

Assay [7] is described as follows: qHTS assay to identify small molecule agonists of the sonic hedgehog signaling (Shh) pathway (AID 1259368; calls by dose curve; also: nearly all actives have a fitted effect of over 15% in size; also: potency is read from the fitted curve at half-maximal effect;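 as to activity change: NIH/3T3-derived 3T3Gli1-Luc cells carrying a stable Gli1-driven firefly luciferase reporter; series mostly up to about 92 µM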). The method, boiled down:
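Hedgehog pathway agonism scored by increased firefly luciferase luminescence in 3T3Gli1-Luc cells treated 24 hr at 37 C; detection used a 30 min room-temperature reagent incubation.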

Assay [8] in a line: qHTS assay to identify small molecule agonists of the androgen receptor (AR) signaling pathway in the presence of an antagonist - cell viability counter screen (AID 1259379).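 Also: MDA-kb2 human breast cancer cells carrying an MMTV luciferase reporter; series mostly up to about 92 µM; nearly all actives have a fitted effect of over 25% in size.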 The method, boiled down: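 MDA-kb2 viability measured by CellTiter-Fluor fluorescence in the same wells as the luciferase signal; nilutamide 3.0uM final; 15-point compound titration; 16 hr at 37C.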
A short description of assay [9]: qHTS assay to identify small molecule antagonists of the estrogen receptor beta (ER-beta) signaling pathway - cell viability counter screen (AID 1259382). Also: series mostly up to about 92 µM; nearly all actives have a fitted effect of over 55% in size. The method, boiled down:
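Readout: luminescence, CellTiter-Glo, same wells as bla assay. System: ER-beta-UAS-bla GripTite HEK293T, 2% charcoal-stripped FBS. Exposure: compounds plus 1nM 17-beta-estradiol, 16 hr, 37C.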

Assay [10] concerns the target Estrogen receptor (Homo sapiens) (UniProt P03372). The assay is described as follows: qHTS assay to identify small molecule agonists of the estrogen receptor alpha (ER-alpha) signaling pathway in the presence of an antagonist (AID 1259383; calls by dose curve; also: top concentration of the series differs between compounds; nearly all actives have a fitted effect of over 15% in size). The method, boiled down:
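Quantitative HTS confirmation: compounds titrated at 15 concentrations onto estrogen-deprived VM7Luc4E2 cells carrying a four-ERE luciferase construct, with ICI-182,780 present at 10.0nM final. Signal is luminescence after 22hr exposure.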

A short description of assay [11]: qHTS assay to identify small molecule agonists or antagonists of the thyroid stimulating hormone receptor (TSHR) signaling pathway - wild type cell line counter screen (AID 1259384; calls by dose curve). The method, boiled down: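 Wild-type Hek293 cells, 800/well, 18 h at 37C, then compound with Ro20-1724 for 30 min RT. cAMP by HTRF (cAMP-d2/anti-cAMP cryptate), 1 h RT, fluorescence read. 15 concentrations, triplicates.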

Assay [12] can be described thus: qHTS assay to identify small molecule agonists of the estrogen receptor alpha (ER-alpha) signaling pathway in the presence of an antagonist - cell viability counter screen (AID 1259386).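 Also: series mostly up to about 92 µM; cells exposed to compounds for 22 h at 37 °C before the viability read; nearly all actives have a fitted effect of over 30% in size.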 In a few lines: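 The test measures whether compounds kill ER-alpha reporter cells (VM7Luc4E2) under antagonist co-treatment (ICI-182,780, 10.0nM). Fluorescence from CellTiter-Fluor is read after a 22hr exposure.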

Assay [13] can be described thus: qHTS assay to identify small molecule antagonists of the sonic hedgehog signaling (Shh) pathway (AID 1259369; calls by dose curve; also: nearly all actives have a fitted effect of over 45% in size; also: potency is read from the fitted curve at half-maximal effect). In a few lines: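 NIH/3T3 stable Gli1-Luc clone, 2,000 cells/well, 4hr settle; cpd + conditioned medium 24hr; Luc reagent 30min RT; luminescence.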
Assay [14] has as its target Estrogen receptor beta (Homo sapiens) (UniProt Q92731). The assay is described as follows: qHTS assay to identify small molecule agonists of the estrogen receptor beta (ER-beta) signaling pathway (AID 1259377; active = well fitted activation curve with a large enough effect in the signal ratio in the repeat runs, not every such curve was filed as active; the % refers to the signal ratio). In a few lines: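 Reporter cells (HEK293T, ER-beta-UAS-bla) receive compounds or DMSO after a 6 hr pre-incubation. They then incubate 16 hr at 37C/5% CO2, and fluorescence from LiveBLAzer B/G substrate is measured after 2 hours at room temperature.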

Assay [15] can be described thus: qHTS assay to identify small molecule agonists of the estrogen receptor beta (ER-beta) signaling pathway - cell viability counter screen (AID 1259380). Also: nearly all actives have a fitted effect of over 30% in size. In a few lines:
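Measured: luminescence from CellTiter-Glo after 30 min at room temperature, added to wells already read for the LiveBLAzer FRET reporter (2 hr substrate); ER-beta-UAS-bla HEK293T cells had 16 hr compound treatment at 37C, 5% CO2.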

The nature of assay [16]: qHTS assay to identify small molecule agonists of the sonic hedgehog signaling (Shh) pathway - cell viability counter screen (AID 1259366). Also: nearly all actives have a fitted effect of over 50% in size. In a few lines: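 In quantitative high-throughput format, 3T3 Gli1-Luc cells were exposed to compounds for 24hr and multiplexed for viability using CellTiter-Fluor, incubated 1hr at 37C before the fluorescence read.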
Assay [17] deals with Estrogen receptor beta (Homo sapiens) (UniProt Q92731). The assay can be described thus: qHTS assay to identify small molecule antagonists of the estrogen receptor beta (ER-beta) signaling pathway (AID 1259378; active = well fitted inhibition curve with a large enough effect in the signal ratio in the repeat runs, not every such curve was filed as active; the % refers to the signal ratio). The method, boiled down:
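ER-beta-UAS-bla HEK293T cells in 2% charcoal-stripped FBS medium treated with compound plus 1nM final 17-beta-estradiol for 16 hr at 37C. Beta-lactamase reporter read by FRET substrate fluorescence after 2 hours at room temperature.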

Assay [18] deals with Thyrotropin receptor (Homo sapiens) (UniProt P16473). The assay is described as follows: qHTS assay to identify small molecule antagonists of the thyroid stimulating hormone receptor (TSHR) signaling pathway (AID 1259385; calls by dose curve; also: nearly all actives have a fitted effect of over 20% in size). In a few lines:
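TSHR-HEK293 cells (800/well) plated 18 h, then compounds with Ro20-1724 and TSH at 1.5 ng/mL final, 30 min at room temperature. cAMP quantified by HTRF (cAMP-d2/anti-cAMP-cryptate, 1 h); 15 concentrations in triplicate.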
% is scaled to controls: 0 for no effect and ±100 for the full control effect.

Sequence of Estrogen receptor (Homo sapiens) (P03372 whole entry, looked up): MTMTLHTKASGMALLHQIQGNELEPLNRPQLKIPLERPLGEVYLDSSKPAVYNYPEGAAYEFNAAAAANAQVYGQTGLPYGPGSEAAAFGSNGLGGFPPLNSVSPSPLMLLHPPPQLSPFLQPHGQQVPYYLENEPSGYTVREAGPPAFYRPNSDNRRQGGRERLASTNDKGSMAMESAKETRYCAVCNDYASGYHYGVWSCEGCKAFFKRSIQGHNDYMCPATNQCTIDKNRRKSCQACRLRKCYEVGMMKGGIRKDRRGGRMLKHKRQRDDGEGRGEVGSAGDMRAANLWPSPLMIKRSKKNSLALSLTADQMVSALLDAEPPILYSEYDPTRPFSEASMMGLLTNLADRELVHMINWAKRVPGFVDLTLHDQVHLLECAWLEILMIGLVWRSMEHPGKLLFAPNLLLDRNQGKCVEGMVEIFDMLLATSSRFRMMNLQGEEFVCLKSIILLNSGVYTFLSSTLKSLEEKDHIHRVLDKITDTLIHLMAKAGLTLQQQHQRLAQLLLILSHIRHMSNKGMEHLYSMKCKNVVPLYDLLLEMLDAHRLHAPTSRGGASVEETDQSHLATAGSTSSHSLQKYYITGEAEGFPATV
Sequence of Thyrotropin receptor (Homo sapiens) (P16473 whole entry, looked up): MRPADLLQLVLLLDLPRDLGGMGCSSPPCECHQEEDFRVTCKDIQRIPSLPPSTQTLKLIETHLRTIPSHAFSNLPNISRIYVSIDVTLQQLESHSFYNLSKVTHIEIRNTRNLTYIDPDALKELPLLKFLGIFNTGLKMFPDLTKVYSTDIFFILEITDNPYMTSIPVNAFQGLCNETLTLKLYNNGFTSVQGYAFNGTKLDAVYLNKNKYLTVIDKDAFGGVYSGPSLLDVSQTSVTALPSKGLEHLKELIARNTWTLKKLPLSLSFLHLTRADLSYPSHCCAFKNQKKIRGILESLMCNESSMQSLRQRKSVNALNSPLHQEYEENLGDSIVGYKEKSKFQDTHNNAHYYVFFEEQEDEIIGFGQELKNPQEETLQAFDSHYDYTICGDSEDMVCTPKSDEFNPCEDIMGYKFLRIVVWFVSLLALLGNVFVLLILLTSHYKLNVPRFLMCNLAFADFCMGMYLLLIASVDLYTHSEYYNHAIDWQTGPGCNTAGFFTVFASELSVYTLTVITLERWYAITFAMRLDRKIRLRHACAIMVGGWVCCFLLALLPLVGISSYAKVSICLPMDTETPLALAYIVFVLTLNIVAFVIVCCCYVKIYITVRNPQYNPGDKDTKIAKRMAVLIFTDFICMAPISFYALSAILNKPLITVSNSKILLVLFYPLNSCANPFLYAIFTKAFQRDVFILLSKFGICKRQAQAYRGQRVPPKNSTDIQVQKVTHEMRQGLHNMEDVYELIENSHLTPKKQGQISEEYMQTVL
Sequence of Estrogen receptor beta (Homo sapiens) (Q92731 whole entry, looked up): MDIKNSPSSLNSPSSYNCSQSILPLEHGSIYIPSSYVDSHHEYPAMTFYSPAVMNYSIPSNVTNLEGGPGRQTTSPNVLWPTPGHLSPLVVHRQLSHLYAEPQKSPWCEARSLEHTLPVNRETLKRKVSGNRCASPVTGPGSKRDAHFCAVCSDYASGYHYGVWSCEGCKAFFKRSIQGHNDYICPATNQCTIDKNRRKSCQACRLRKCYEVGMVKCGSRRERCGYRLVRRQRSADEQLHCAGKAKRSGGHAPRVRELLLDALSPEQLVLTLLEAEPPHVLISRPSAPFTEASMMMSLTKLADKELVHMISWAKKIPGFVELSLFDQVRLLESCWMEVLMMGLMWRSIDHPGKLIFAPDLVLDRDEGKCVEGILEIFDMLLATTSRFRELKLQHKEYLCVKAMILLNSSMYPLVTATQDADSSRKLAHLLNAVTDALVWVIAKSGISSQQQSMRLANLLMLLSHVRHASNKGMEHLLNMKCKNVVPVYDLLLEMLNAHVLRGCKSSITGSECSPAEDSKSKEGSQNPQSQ

Consider `CC1(C)O[C@@H]2C[C@H]3[C@@H]4CCC5=CC(=O)CC[C@]5(C)[C@@]4(F)[C@@H](O)C[C@]3(C)[C@]2(C(=O)CCl)O1`, for which the outcome in assay [1], in assay [3], in assay [5], in assay [9] and in [11] was inactive. In addition, the Potency result in [2], in [4], in [6], in [8], in assay [10] and in [12] was “inactive” throughout. Further, the Potency in assay [7] is 13.3 µM (active).
Turning to `CN1CCN(C2=Nc3ccccc3Oc3ccc(Cl)cc32)CC1`, the outcome in [1], in [3], in [5], in assay [14], in assay [9] and in assay [11] was inactive. Further, the Potency entry in [2], in [4], in assay [7], in assay [8], in assay [15] and in assay [10] was “inactive” throughout. Besides, the Potency result in [12] was “inactive”. Also, in assay [13], the Potency is 6.68 µM (active).
As for `Cc1nnc(SCC2=C(C(=O)O)N3C(=O)[C@@H](NC(=O)Cn4cnnn4)[C@H]3SC2)s1`, the result in [1], in [3], in [5], in [9] and in [11] was inactive. Besides, the Potency result in assay [2], in [4], in assay [16], in assay [6], in assay [7] and in [13] was “inactive” in each case. Moreover, the Potency entry in assay [17], in assay [8], in [15], in assay [10], in [18] and in [12] was “inactive” each time.
Regarding `O=c1[nH]c(=O)n([C@H]2C[C@H](O)[C@@H](CO)O2)cc1C(F)(F)F`, the outcome in assay [1], in assay [3], in [5] and in assay [9] was inactive. Besides, the Potency entry in assay [2], in assay [4], in assay [16], in [6], in assay [7] and in assay [13] was “inactive” in each case. The Potency result in assay [8], in assay [15], in [10] and in assay [12] was “inactive” each time.
For the compound `COc1ccc(S(=O)(=O)Nc2nnc(CC(C)C)s2)cc1`, the result in assay [1], in assay [3], in assay [5], in [14] and in [9] was inactive. For the same compound, the Potency result in assay [2], in [4], in assay [16], in assay [6], in assay [7] and in assay [13] was “inactive” throughout. Further, the Potency result in assay [17], in [8], in [15], in assay [10] and in assay [12] was “inactive” throughout.
Regarding `CS(=O)(=O)c1ccc([C@@H](O)[C@@H](CF)NC(=O)C(Cl)Cl)cc1`, the result in [1], in assay [3], in [5], in assay [9] and in assay [11] was inactive. Besides, the Potency entry in assay [2], in assay [4], in [16], in assay [6], in [7] and in [8] was “inactive” each time. Moreover, the Potency result in assay [15], in assay [10], in assay [18] and in assay [12] was “inactive” in each case.
Turning to `O=C1N(c2ccccc2)c2ccccc2C1(Cc1ccncc1)Cc1ccncc1`, the outcome in assay [1], in assay [3], in assay [5], in assay [14] and in assay [9] was inactive. The Potency result in [2], in assay [4], in assay [16], in assay [6], in assay [7] and in assay [13] was “inactive” throughout. Moreover, the Potency result in assay [17], in assay [8], in assay [15], in [10] and in assay [12] was “inactive” in each case.
In the case of `O=C(O)c1ccccc1Nc1cc(Cl)ccc1C(=O)O`, in assay [1], the viability change, negative = cytotoxic was -0.133% [at 19 µM]. The activity change, negative = inhibition in assay [2] was -11% [at 19 µM]; in [4], -1.95% [at 19 µM]; in assay [18], 2.68% [at 19 µM]. Also, in assay [3], the PLD induction is -4.32% [at 7.66 µM]. The activity change, negative = cytotoxicity in assay [5] was -5.17% [at 19 µM]; in [8], -0.898% [at 19 µM]; in [15], -3.75% [at 19 µM]; in assay [9] it was -13.6% [at 19 µM]; in assay [12], -2.8% [at 19 µM]. The activity change in assay [7] was -0.0136% [at 18.9 µM, stronger effect = higher value]. In addition, the activation in assay [14] is 0.616% [at 19 µM]; in [10], -1.25% [at 19 µM]. Besides, in [11], the cAMP activity change was 0.0654% [at 18.9 µM].
